Compound activity as filed in PubChem BioAssay.
CYP2C19 inh – inhibitors of human CYP2C19; P33261; CYP2C19 Supersomes, luciferin-H EGE luminescence, 30 min; inhibition, % at 5 µM; 96,000 compounds, 21% hits; AID 778;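 active = CYP2C19 inhibition above a set limit at 5 µM in the primary screen, cut at about 50% in these data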;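 also: plate controls were negative control wells for no effect and 2.5 mM tranylcypromine positive control for full effect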
Cav32 inh – human Cav3.2 channel inhibition, primary screen; O95180; Cav3.2-expressing cells, Fluo-4 calcium fluorescence FDSS; hits give low values; B-score at 10 µM; 100,000 compounds, 4% hits;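 active = single-dose well whose peak fluorescence ratio is a statistical outlier from its plate by either plate-standardised score or position-corrected B-score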
CYP2C19 activ – increases human CYP2C19 enzyme activity; P33261; recombinant CYP2C19, luciferin-H EGE luminescence; hits give high values; 0 = fully inhibited enzyme, 1 = untreated enzyme; activation factor at 5 µM; 96,000 tested, under 10 active; AID 1025;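 active = activation factor of at least 2 at 5 µM in the primary screen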;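 also: 0 = wells with 2.5 mM tranylcypromine and 1 = vehicle-only wells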
CYP2C9 act – increases human cytochrome P450 2C9 activity; P11712; recombinant CYP2C9, luciferin-H conversion, luminescence; hits give high values; factor 1 = untreated enzyme, 0 = blocked; activation factor at 5 µM; 96,000 compounds, 1.4% hits;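 active = activation factor of 2 or more for CYP2C9 at a 5 µM dose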;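 also: 0 = sulfaphenazole-blocked wells and 1 = vehicle-only wells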
Target sequence (P11712 whole entry, looked up): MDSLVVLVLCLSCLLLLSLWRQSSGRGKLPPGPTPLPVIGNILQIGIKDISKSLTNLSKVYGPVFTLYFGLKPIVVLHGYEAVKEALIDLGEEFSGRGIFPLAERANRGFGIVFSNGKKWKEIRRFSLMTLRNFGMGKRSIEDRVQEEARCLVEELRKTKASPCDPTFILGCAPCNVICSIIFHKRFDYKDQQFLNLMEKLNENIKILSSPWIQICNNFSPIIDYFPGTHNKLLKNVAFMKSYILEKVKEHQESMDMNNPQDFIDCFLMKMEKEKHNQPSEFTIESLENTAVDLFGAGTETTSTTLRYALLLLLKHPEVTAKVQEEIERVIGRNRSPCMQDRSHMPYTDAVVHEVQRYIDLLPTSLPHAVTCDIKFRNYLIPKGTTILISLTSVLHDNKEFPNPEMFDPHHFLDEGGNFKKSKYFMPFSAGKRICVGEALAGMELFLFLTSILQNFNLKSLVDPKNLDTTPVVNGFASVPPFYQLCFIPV
CYP2C9 inhib – human CYP2C9 inhibition. CYP2C9 Supersomes, luciferin-H conversion, luminescence. inhibition, % at 5 µM. 96,000 compounds, 20% hits. AID 777;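 active = blocking of liver enzyme CYP2C9 beyond about 50% at 5 µM, limit read from the data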
* marks the source's active call; other numbers are inactive results; x = not tested or not shown. The list is not random: actives were taken first. Their share in the collection is about 27%.

SMILES	CYP2C19 inh	Cav32 inh	CYP2C19 activ	CYP2C9 act	CYP2C9 inhib
O=C(Nc1nc2c(s1)CCCC2)C1COc2ccccc2O1 (stereo unspecified)	4.2	-4.88*	1	0.8	19.7
CCOC(=O)c1c(NC(=O)CSc2nnnn2-c2ccccc2)sc2c1CCC(C)C2 (stereo unspecified)	29.1	-0.531	0.7	0.2	80.7*
CCOc1ccc(NC(=O)CN2C(=O)COc3ccc(Cl)cc32)cc1	-1.7	0.153	1	1.1	-9.0
CCSc1nnc(NC(=O)COc2ccccc2)s1	53.1*	0.707	0.5	0.2	75.7*
CCOc1ccccc1NC(=O)NS(=O)(=O)c1ccc(C)cc1	20.5	-0.135	0.8	0.1	90.8*
CCOC(=O)c1c(NC(=O)Cc2cccs2)sc(C(=O)NC2CCCC2)c1C	9.0	0.813	0.9	0.7	29.0
CCC(Oc1ccccc1)C(=O)Nc1ccccn1 (stereo unspecified)	74.8*	0.224	0.3	0.6	44.4
CC(C)CC(=O)Nc1cccc(C(=O)Nc2ccccc2C(=O)O)c1	7.3	1.12	0.9	0.3	74.4*
CCOC(=O)N1C2=NC(C(=O)OC)=C(C(=O)OC)[C@@H]3Nc4ccccc4[C@]23C[C@H]1C(=O)OC	x	0.0127	x	x	x
Cc1ccc2nc(-c3cccnc3SCC(=O)N3c4ccccc4CC3C)[nH]c2c1 (stereo unspecified)	8.2	-4.4*	0.9	0.8	15.5
Nc1cc(C(=O)N2CCCC2)cc(C(=O)N2CCCC2)c1	0.2	0.0929	1	1	-2.9
CC(C)(C)c1ccc(S(=O)(=O)CC(O)CSc2nc3c(cc2C#N)CCCC3)cc1 (stereo unspecified)	35.8	-2.2	0.6	0.2	77.6*
Cc1cccc(C(C)(C)C)c1OCCn1ccnc1	98.5*	-1.5	0	0.3	66.1*
CC(C)CCNc1nc2c(c(=O)n(Cc3cccc(F)c3)c(=O)n2C)n1C	88.0*	-3.9	0.1	0.2	84.7*
Cc1ccc(C(C)C)cc1S(=O)(=O)NCc1cccnc1	78.1*	0.157	0.2	0.4	61.6*
CC1(C)CC(=O)C2=C(C1)OC(N)=C(C#N)C21C(=O)N(Cc2ccccc2Cl)c2ccccc21 (stereo unspecified)	85.9*	-0.414	0.1	0.1	93.5*
COC(C(=O)Nc1ccc(F)cc1F)c1ccccc1 (stereo unspecified)	20.6	1.3	0.8	1	-1.5
CCN(Cc1nc2ccccc2c(=O)[nH]1)Cc1nc2cc(OC)c(OC)cc2c(=O)[nH]1	15.6	0.506	0.8	0.9	9.6
Nc1c(C2=NCCO2)nnn1Cc1ccccc1	-5.9	0.0195	1.1	1.5	-52.4
Cc1ccc(C2C(C(=O)c3sc(C)nc3C)=C(O)C(=O)N2CCCN(C)C)o1 (stereo unspecified)	-15.0	x	1.1	1.1	-6.9
COc1ccc(OC)c2c1CC(C)(C)NC2=O	-11.9	-0.00396	1.1	0.9	5.1
COc1ccc(N2CCN(C(c3ccccc3)c3nnnn3Cc3ccc(F)cc3)CC2)cc1 (stereo unspecified)	63.8*	-4.56*	0.4	0.6	40.0
Cc1ccc(-c2nnc(N3CCCCC3)c3ccccc23)cc1S(=O)(=O)N(C)C	20.5	-1.06	0.8	0.5	47.7
Cn1c(C(=O)N2CCCc3ccccc32)cc2sccc21	71.0*	-3.82	0.3	0.7	30.8
COc1ccc(-c2oc3cc(OC)c(O)c(OC)c3c(=O)c2OC)cc1O	x	0.96	x	x	x
SMILES	CYP2C19 inh	Cav32 inh	CYP2C19 activ	CYP2C9 act	CYP2C9 inhib
COc1ccc(-c2oc(NC(=O)c3ccc(C)cc3)c(C#N)c2-c2ccc(OC)cc2)cc1	69.3*	-3.58*	0.3	0.1	93.6*
O=C(Nc1cnn(C23CC4CC(CC(C4)C2)C3)c1)c1cnn2cccnc12	0.3	x	1	1.1	-14.6
CCNC(=S)NNC(=O)c1cc(-c2cc(C)ccc2C)nc2ccccc12	25.5	-1.11	0.7	0.3	66.2*
COc1ccccc1NC(=O)COc1ccc(/C=N/NS(=O)(=O)c2ccc(C)cc2)cc1	3.2	-0.698	1	0.8	17.8
CCOc1ccc(C2c3c(oc4cc(C)c(C)cc4c3=O)C(=O)N2CCCN(C)C)cc1OC (stereo unspecified)	11.1	-0.0772	0.9	0.4	56.3*
Cc1nn(C(=O)c2cccs2)c(C)c1CN1C(=O)c2ccccc2C1=O	28.3	0.0882	0.7	0.6	39.2
CCc1nc(SCC(=O)Nc2nccs2)c2oc3ccccc3c2n1	37.7	x	0.6	0.2	75.7*
CCCCOc1ccc(N2C(=O)CC(NCCc3ccc(S(N)(=O)=O)cc3)C2=O)cc1 (stereo unspecified)	-1.0	-0.3	1	0.6	44.8
Cc1ccc(S(=O)(=O)N2CCOCC2)cc1C(=O)N1CCOCC1	1.6	0.382	1	1	-4.7
Cc1cccc(N/C=C/C(=C(C#N)C#N)N(C)C)c1	76.1*	0.286	0.2	0.1	87.4*
CC(C)C(=O)Nc1nnc(CCN2CCOCC2)s1	-17.0	0.506	1.2	1.2	-15.3
CCn1cc(C(=O)O)c(=O)c2cc(Br)ccc21	-7.7	0.218	1.1	1.2	-20.6
Cc1ccc(-c2noc(CN(C(=O)Cc3ccccc3)C(C)C)n2)cc1	74.5*	-3.43	0.3	0.2	77.8*
CN(Cc1ccccc1)C(=O)c1cccc(NC(=O)c2ccco2)c1	38.4	x	0.6	3.1*	-212.5
Cc1ccc(C)c(N(C)S(=O)(=O)c2cccc3nsnc23)c1	43.6	-1.19	0.6	2.3*	-131.8
Cc1nn(-c2ccccc2)c(Cl)c1C(=O)Nc1nnc(C2CCCCC2)s1	11.4	-4.39*	0.9	0.8	16.6
CCn1c(SCC(=O)NCC2CCCO2)nnc1-c1c[nH]c2ccccc12 (stereo unspecified)	12.3	-1.03	0.9	1.6	-58.6
O/C(=C\Sc1nnc(Cc2ccccc2)o1)c1ccc(F)cc1	35.8	-0.0429	0.6	0	96.4*
O=C(Nc1ccc2c(c1)OCO2)C1CCCN1C(=O)OCc1ccccc1 (stereo unspecified)	99.1*	-0.22	0	0.2	80.9*
COc1cc(OC)cc(-c2nnc(SCC(=O)N3c4ccccc4Sc4ccccc43)o2)c1	x	-2.7	x	x	x
Cc1ccc(NC(=O)CSC(N)=O)cc1Cl	29.6	-6.25*	0.7	0.6	42.3
O=C(NC(C(=O)N/N=C/c1ccccc1)c1n[nH]c(=O)c2ccccc12)c1ccccc1 (stereo unspecified)	36.8	x	0.6	0.5	51.9*
COc1ccc(OCCNc2cc(N3CCCCC3)ccc2[N+](=O)[O-])cc1	20.0	x	0.8	0.5	49.0
Cn1c(C(=O)N2CCCC(C(=O)NCc3ccc4c(c3)OCO4)C2)cc2sccc21 (stereo unspecified)	23.0	-2.56	0.8	0.9	11.8
O=C(NCCCc1ccccc1)c1ccccc1O	97.1*	-2.59	0	0.1	90.1*
COc1ccc(C)cc1NC(=O)CC(O)(C(F)(F)F)C(F)(F)F	61.5*	-1.6	0.4	0.9	13.6
COc1cc2c(c(OC)c1OC)-c1c(cc(OC)c(OC)c1OC)C[C@](C)(O)[C@@H](C)C2	x	0.615	x	x	x
